Assay results published in publication PMC4336329 (PLoS ONE, 2015).
Hit rate of the full screen: of about 310,000 compounds, about 2,200 (0.71%) showed an effect of 50% or more. The effect is printed as a negative number. This excerpt belongs to a sample that is enriched for strong results.

Biological target: human ether-à-go-go-related gene (hERG) potassium channel (human, UniProt Q12809)
Assay: primary screen, population patch clamp on CHO cells stably expressing hERG; higher = less effect of the substance
Procedure: Briefly, Chinese hamster ovary (CHO) cells stably expressing the hERG channel were dislodged from tissue culture flasks and dispensed into PPC plates. […] During the recording, background leak currents were estimated by a 100 ms step to -80 mV from an initial holding potential of -70 mV and subtracted from the subsequent current measurement. The campaign was conducted in two phases using slight differences in recording protocol. In the first phase, the initial voltage pulse used a 100 ms step to -30 mV from a holding potential of -70 mV, a 2 s conditioning step to +25 mV, and a 2 s test step to -30 mV. During the second phase of the screen, the potential during the conditioning step was raised to +45 mV. In both phases of the campaign, a secondary voltage pulse was applied using the same parameters as the second phase initial pulse. The initial and secondary pulses were applied in the absence of compound, and upon application of 1 μM and 10 μM test concentrations. Small molecule effects on hERG current density were quantified by […].

Chain of human ether-à-go-go-related gene (hERG) potassium channel (Q12809 whole entry, looked up): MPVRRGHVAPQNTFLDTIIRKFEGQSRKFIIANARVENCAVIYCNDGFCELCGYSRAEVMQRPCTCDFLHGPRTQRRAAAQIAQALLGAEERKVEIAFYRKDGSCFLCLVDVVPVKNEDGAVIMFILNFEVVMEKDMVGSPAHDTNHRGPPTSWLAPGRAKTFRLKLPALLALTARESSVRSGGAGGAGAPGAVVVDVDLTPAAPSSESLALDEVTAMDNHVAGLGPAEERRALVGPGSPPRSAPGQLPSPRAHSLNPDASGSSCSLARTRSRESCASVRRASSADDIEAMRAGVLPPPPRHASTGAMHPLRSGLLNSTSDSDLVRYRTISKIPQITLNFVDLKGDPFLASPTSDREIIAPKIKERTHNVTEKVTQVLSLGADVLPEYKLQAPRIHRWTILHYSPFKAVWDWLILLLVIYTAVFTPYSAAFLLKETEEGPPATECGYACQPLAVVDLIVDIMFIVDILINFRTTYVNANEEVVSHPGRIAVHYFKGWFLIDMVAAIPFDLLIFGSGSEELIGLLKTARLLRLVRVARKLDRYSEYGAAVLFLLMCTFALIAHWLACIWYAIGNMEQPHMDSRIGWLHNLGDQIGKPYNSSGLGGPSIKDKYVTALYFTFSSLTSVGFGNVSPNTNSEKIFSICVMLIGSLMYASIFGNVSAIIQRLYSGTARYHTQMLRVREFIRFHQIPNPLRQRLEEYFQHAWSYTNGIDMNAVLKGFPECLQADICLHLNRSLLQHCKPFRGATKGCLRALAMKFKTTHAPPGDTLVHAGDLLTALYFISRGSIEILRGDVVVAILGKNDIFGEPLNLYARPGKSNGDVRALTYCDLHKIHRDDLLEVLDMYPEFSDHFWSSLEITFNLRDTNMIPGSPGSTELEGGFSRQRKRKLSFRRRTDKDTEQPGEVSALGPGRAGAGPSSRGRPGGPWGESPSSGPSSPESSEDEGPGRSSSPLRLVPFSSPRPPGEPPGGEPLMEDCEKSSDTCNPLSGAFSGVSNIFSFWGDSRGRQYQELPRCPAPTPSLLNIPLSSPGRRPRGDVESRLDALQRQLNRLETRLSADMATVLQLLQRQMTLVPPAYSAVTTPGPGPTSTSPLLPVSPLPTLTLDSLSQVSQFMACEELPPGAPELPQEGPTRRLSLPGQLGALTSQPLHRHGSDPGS

Point of comparison: `COc1cccc(CN2CCN(Cc3cccn3-c3cccnc3)CC2CCO)c1` (stereo not shown), “hERG current change (%, negative = inhibition) at 1uM” value -62.2%. Against it:
- Cc1cc(C)cc(N(C(=O)c2csnn2)C(C(=O)NC2CCCCC2)c2ccccn2)c1 (stereo not shown) — higher, 11.5%
- CN(Cc1ccccc1)C(=O)c1ccc(NC2=NC3CS(=O)(=O)CC3S2)cc1 (stereo not shown) — higher, -3.47%
- O=C(O)Cc1ccc(O)c(F)c1 — higher, 4.7%
- CN1CCN(NC(=S)NC2CCCCC2)CC1 — higher, 3.73%
- CCOC(=O)C1CCN(C(=O)c2sccc2Cl)CC1 — higher, 12.5%
- O=S(=O)(Nc1ccc(Cl)cn1)c1ccc(Cl)cc1 — higher, 16.8%
- O=C(NNC(=O)C1CCCO1)c1ccc(Br)cc1 (stereo not shown) — higher, 8.75%
- O=C(NC1CCCCC1)NC1CCN(S(=O)(=O)c2ccc3c(c2)OCCO3)CC1 — higher, 9.08%
- Cc1ccc(S(=O)(=O)N(C(=O)c2ccncc2)c2ccc3oc4c(c3c2)CCCC4)cc1[N+](=O)[O-] — higher, 19.2%
- Cc1ccc(Nc2nc(Cl)nc(NC(C)(C)C)n2)cc1 — higher, 11.9%
- Cc1ccc(Cl)cc1N1CCN(C(=O)CNC(=O)c2ccc(Br)o2)CC1 — higher, 4.64%
- O=C(NCC(=O)N1CCN(c2ccccc2)CC1)c1ccc(Br)o1 — higher, -7.83%
- O=C(NCC(=O)N1CCN(c2cccc(Cl)c2)CC1)c1ccc(Br)o1 — higher, -57.5%
- COc1ccc(-n2c(-c3ccc(Br)cc3)c[n+]3c2CCc2ccccc2-3)cc1.[Br-] — lower, -90.6%
- Cc1ccc(-n2c(-c3ccc(Br)cc3)c[n+]3c2CCc2ccc4cccnc4c2-3)cc1.[Br-] — lower, -86.6%
- COc1ccc(-n2c(-c3ccc(Cl)cc3)c[n+]3c2CCCCC3)cc1.[Br-] — higher, 8.19%
- COc1ccc(-n2c(-c3ccccc3)c[n+]3c2CCC3)cc1.[Br-] — higher, 6.43%
- COc1ccc(-n2c(-c3ccc(Br)cc3)c[n+]3c2SC(C)C3)cc1.[Br-] (stereo not shown) — higher, -26%
- Brc1ccc(-c2cn3c(n2)CCc2ccc4cccnc4c2-3)cc1 — higher, 10.5%
- COc1ccc(-n2c(-c3ccc(Cl)cc3)c[n+]3c2CCc2ccccc2-3)cc1.[Br-] — lower, -70.3%
- Cc1ccc(-n2c(-c3ccccc3)c[n+]3c2CCC3)cc1.[Br-] — higher, -2.23%
- COc1ccccc1-n1c(-c2ccccc2)c[n+]2c1CCc1ccccc1-2.[Br-] — higher, -34.7%
- COc1ccc(-n2c(-c3ccc(Br)cc3)c[n+]3c2CCC3)cc1.[Br-] — higher, -21%
- Cc1ccc(-n2c(-c3ccccc3)c[n+]3c2CCc2ccccc2-3)c(C)c1.[Br-] — lower, -82.5%
- Cc1ccc(-c2c[n+]3c(n2-c2ccccc2)CCC3)cc1.[Br-] — higher, 1.57%
- O=C(NCCN1CCOCC1)c1ccc(N2CCCC2)c([N+](=O)[O-])c1 — higher, -2.75%
- COC(=O)/C=C\C(=O)Nc1cccc([N+](=O)[O-])c1 — higher, 8.24%
- CCOc1nc(C)cc(C)c1S(=O)(=O)c1ccc(Cl)cc1 — higher, 9.36%
- CCCCNC(=O)C1CCCN(S(=O)(=O)c2ccc(S(=O)(=O)NCC(C)C)cc2)C1 (stereo not shown) — higher, -3.36%
- COc1ccccc1NCC(=O)N/N=C/c1cccnc1 — higher, 4.49%
- Cn1c(SCC(=O)Nc2ccccc2)nnc1-c1ccc(NC(=O)CCc2ccccc2)cc1 — higher, 6.68%
- Cc1cc(C)nc(-n2nc(C)cc2NC(=O)CN2CCc3ccccc3C2)n1 — higher, -26.4%
- COc1ccc(OC)c(C2C(C(N)=O)=C(C)Nc3nc(CCCO)nn32)c1 (stereo not shown) — higher, 15.5%
- Cc1onc(-c2ccccc2Cl)c1C(=O)N1CCN(c2ccccc2)CC1 — higher, 1.1%
- O=C(c1cn(-c2ccccc2)nc1-c1cccs1)N1CCOCC1 — higher, 4.92%
- C=CCN(CC=C)CCOc1cc(C)ccc1[N+](=O)[O-].O=C(O)C(=O)O — higher, 6.69%
- C=CCN(CC=C)CCOc1ccc(C)cc1[N+](=O)[O-].O=C(O)C(=O)O — lower, -62.5%
- C=CCN(CC=C)CCOc1ccccc1[N+](=O)[O-].O=C(O)C(=O)O — higher, 1.55%
- O=C(CN1CCN(C/C=C/c2ccccc2)CC1)Nc1ccccc1C(=O)NC1CC1 — lower, -88.8%
- NC(=O)C1CCN(CC(=O)Nc2ccccc2C(=O)NC2CC2)CC1 — higher, 10.7%
- S=C(NC1CCCCC1)N1CCN(C/C=C/c2ccccc2)CC1 — higher, 3.77%
- O=C(CN1CCN(Cc2ccccc2)CC1)NC(=O)NC1CCCCC1 — higher, -16.1%
- O=C(CN1CCN(C/C=C/c2ccccc2)CC1)NC(=O)NC1CCCCC1 — lower, -69.7%
- CC1CCN(CC(=O)Nc2ccccc2C(=O)NC2CC2)CC1 — higher, 5.31%
- O=C(CSCc1ccccc1)N/N=C/c1cc2c(cc1Br)OCO2 — higher, 8.61%
- CSc1nnc(Cc2sc(-c3ccccc3)nc2-c2ccccc2)o1 — higher, 12.1%
- COc1ccc(CN2CCN(Cc3cccn3-c3ncccn3)CC2CCO)c(C)c1C (stereo not shown) — lower, -80.4%
- OCCC1CN(Cc2cccn2-c2ncccn2)CCN1C1CCCC1 (stereo not shown) — higher, 0.978%
- OCCC1CN(Cc2cccn2-c2ncccn2)CCN1Cc1ccc(F)cc1 (stereo not shown) — lower, -74.7%
- CCOc1ccc(CN2CCN(Cc3cccn3-c3ncccn3)CC2CCO)cc1 (stereo not shown) — lower, -84%
- CC(C)=CCN1CCN(Cc2cccn2-c2ncccn2)CC1CCO (stereo not shown) — higher, -3.9%
- OCCC1CN(Cc2cccn2-c2cccnc2)CCN1CCc1ccccc1 (stereo not shown) — higher, -37.5%
- COc1ccc(CN2CCN(CC3CC3)CC2CCO)c(C)c1C (stereo not shown) — higher, 13.2%
- OCCC1CN(Cc2cccn2-c2ncccn2)CCN1CCc1ccccc1 (stereo not shown) — higher, -44.6%
- OCCC1CN(Cc2cccn2-c2ncccn2)CCN1Cc1ccccc1 (stereo not shown) — higher, -33.4%
- OCCC1CN(Cc2cccn2-c2cccnc2)CCN1Cc1ccccc1 (stereo not shown) — higher, -7.57%
- COc1ccc(CN2CCN(Cc3ccon3)CC2CCO)c(C)c1C (stereo not shown) — higher, 2.93%
